Assay outcomes (PubChem BioAssay)
In the library only some 4.6% were active in any assay of this set; here they are far more common.
DAX1 inh-1 = inhibitors of DAX1 repression of SF-1 activated StAR promoter. HEK293T StAR-luciferase reporter, SF-1/DAX-1 repression relief. inhibition, % at 6.8 µM. 370,000 tested, 1.1% active;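 active = inhibition above the mean over all tested compounds plus 3 SD, cut at about 3.6% in these data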;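 note: 0% = DAX-1 cells with DMSO and 100% = cells lacking DAX-1 with DMSO; higher inhibition means more luminescence from relief of DAX-1 repression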
Wee1 degr inh = blocks degradation of human Wee1 kinase | HeLa Luc-Wee1K328M stability, luciferase luminescence; 100% = proteasome inhibitor MG132 effect | 220,000 tested, 1.2% active | AID 1321 | reporter increase, % at 5 µM;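 active = activation above the mean of all tested compounds plus 3 SD, set per screening run, cut at about 8.8% in these data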;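 note: cells exposed to compound for 20 h before luminescence read; 0% = DMSO alone and 100% = MG132 at 30 µM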
hgDAF12 agonist = agonists of H. glycines DAF-12 nuclear receptor; 370,000 tested, 1.8% active; HEK293 GAL4-hgDAF12 UAS-luciferase reporter, agonist luminescence; normalized to butyrate control; activation, % at 6.8 µM;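 active = activation above a cutoff set at the mean of all screened compounds plus 3 SD, cut at about 10% in these data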;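 note: 0% = DMSO wells and 100% = sodium butyrate wells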
DAX1 inh-2 = inhibits human nuclear receptor DAX1. 340,000 tested, 0.99% active. HEK293 Gal4-DAX1 luciferase reporter, luminescence. inhibition, % at 6.75 µM. P51843;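 active = inhibition above the mean over all tested compounds plus 3 SD, cut at about 4.2% in these data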;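 note: 0% = DAX1-transfected cells with DMSO and 100% = empty-vector control cells with DMSO; inhibition shows as a rise in luminescence from relieved DAX1 repression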
Target sequence (P51843 207-470 limits assumed): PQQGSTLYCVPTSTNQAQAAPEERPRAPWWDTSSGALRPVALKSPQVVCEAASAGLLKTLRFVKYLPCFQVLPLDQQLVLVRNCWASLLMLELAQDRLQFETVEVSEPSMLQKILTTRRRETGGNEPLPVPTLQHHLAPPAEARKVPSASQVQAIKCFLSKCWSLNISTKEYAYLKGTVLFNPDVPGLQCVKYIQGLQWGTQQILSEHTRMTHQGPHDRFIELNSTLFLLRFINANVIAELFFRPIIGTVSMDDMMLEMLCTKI
hcDAF12 agonist = activates DAF-12 receptor from parasite H. contortus. HEK293 hcDAF-12 lit1-tk-luc reporter, luminescence; 0% DMSO, 100% Δ7-dafachronic acid. activation, % at 6.8 µM. 370,000 tested, 1.4% active;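 active = activation above the mean of all tested compounds plus 3 SD, cut at about 5.5% in these data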;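 note: 100% = response to 3 µM Δ7-dafachronic acid high control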
ssDAF12 agonist = activates DAF-12 receptor from parasite S. stercoralis; HEK293 ssDAF-12/GRIP1 lit1-tk-luc reporter, luminescence; % of 3 µM dafachronic acid response; activation, % at 6.8 µM; 370,000 tested, 1% active;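 active = activation above the mean over all tested compounds plus 3 SD, cut at about 0.9% in these data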;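 note: 0% = DMSO-only wells and 100% = 3 µM delta7-dafachronic acid wells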
LXRb hcDAF ctr = LXR-beta agonism as hcDAF-12 counter-screen; shares compounds with hcDAF12 agonist; AID 743027; HEK293 Gal4-LXR tk-luc reporter, luminescence, 24 h; normalized: DMSO 0%, positive control 100%; 3,400 tested, under 10 active; activation, % at 6.8 µM;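 active = mean percent activation of the reporter above a cutoff set as the average over tested compounds plus their standard deviation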
hcDAF12 conf = confirmation of H. contortus DAF-12 agonists. shares compounds with hcDAF12 agonist. 3,400 tested, 61% active. HEK293 hcDAF-12 lit1-tk-luc reporter, luminescence; % of Δ7-dafachronic acid response. activation, % at 6.8 µM;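 active = mean activation across triplicate tests above the threshold derived from the earlier primary screen, cut at about 5.5% in these data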;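 note: 0% = DMSO only wells and 100% = 3 µM Δ7-dafachronic acid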
* = called active by the depositor; / = no result given.

SMILES	DAX1 inh-1	Wee1 degr inh	hgDAF12 agonist	DAX1 inh-2	hcDAF12 agonist	ssDAF12 agonist	LXRb hcDAF ctr	hcDAF12 conf
O=C(COC(=O)/C=C/c1cccc(C(F)(F)F)c1)NC1CCS(=O)(=O)C1 (centres undefined)	-1	/	2	1	-1	-1	/	/
CC(=O)N[C@H](Cc1c[nH]c2ccccc12)C(=O)O	0	/	1	-1	8.2*	0	0	0
COc1ccccc1CN=c1c([N+](=O)[O-])nn(-c2ccc3c(c2)OCCO3)n1O	3	-3	11*	2	9.0*	0	0	3
Cc1nn(-c2ccccc2)c2c1C1(C(=O)N(C)c3ccccc31)N(c1ccccc1)C(=O)N2 (centres undefined)	2	-2	3	-2	6.6*	0	0	4
O=C(Nc1nc2ccccc2s1)C1=NN(c2ccccc2)C(=O)CC1	0	3	1	0	6.8*	-1	0	4
CCN(C(=O)COC(=O)CCCc1nc2ccccc2s1)c1c(N)n(Cc2ccccc2)c(=O)[nH]c1=O	-1	/	-1	0	1	-1	/	/
CC(=O)Nc1ccc2nc(NC(=O)c3ccco3)sc2c1	2	/	10	2	6.7*	0	1	10.0*
Cn1c(NC(=O)C[n+]2cc(-c3ccccc3)n3c2CCC3)cc(=O)n(C)c1=O	0	3	2	-1	7.1*	-1	0	0
CSc1ccc(-c2nnn(Cc3ccc(Br)cc3)n2)cc1	-1	2	2	2	1	0	/	/
COc1ccc(-n2c(SCC(=O)NCC3CCCO3)nc3c([nH]c4ccccc43)c2=O)cc1 (centres undefined)	0	/	3	0	7.3*	0	0	3
Cn1c(NC(=O)C[n+]2cc(-c3ccc(Cl)cc3)n3c2CCC3)cc(=O)n(C)c1=O	0	-1	-1	0	1	-1	/	/
N#C/C(=C(/O)c1ccc(F)cc1)c1nc2ccccc2s1	1	-4	11*	2	7.2*	0	0	2
COc1ccc(-c2nc3c4ccccc4ccn3c2CN2CCCCC2)cc1OC	-1	1	2	0	1	-1	/	/
COC(=O)CC1C(=O)NCCN1C(=S)Nc1cccc(C)c1 (centres undefined)	-1	-2	1	-1	0	-1	/	/
Cc1ccc(C(=O)Oc2oc(-c3ccccc3)nc2C=Nc2ccc(N(C)C)cc2)cc1	2	-2	12*	2	8.1*	1.8*	0	1
O=C1CCC(C(=O)N2CCN(c3cnccn3)CC2)CN1CCc1ccccc1 (centres undefined)	0	/	-2	-1	0	-1	/	/
O=C(C[C@H]1C[C@H]2c3cc(NS(=O)(=O)c4ccc(F)cc4)ccc3O[C@H]2[C@H](CO)O1)NCc1ccncc1	0	/	1	0	0	-1	/	/
CCCOc1ccc(OCCSc2ncccn2)cc1	2	1	10	3	6.8*	0	1	5
CC(C)(C)c1ccccc1NC(=O)CN1C(=O)NC2(CCCCCC2)C1=O	-2	/	0	0	-2	-1	/	/
C/C(=N\NC(=O)c1ccccc1NC(=O)c1ccc(Cl)cc1)c1ccncc1	3	-3	9	-3	11*	0	1	5.8*
O=C(Cn1cncn1)NCc1cccc(OC(F)F)c1	0	0	-1	-1	6.8*	-1	0	2
N#Cc1c(-c2ccc(F)cc2)c(-c2ccc(F)cc2)nn(CCO)c1=O	-3	/	3	-3	-1	-1	/	/
COC(=O)c1[nH]c2cc(OC)ccc2c1NC(=O)c1c(F)cccc1F	-1	-1	1	0	-2	-2	/	/
O=C(NC(=S)Nc1ccccc1N1CCCC1)c1ccco1	0	0	5	/	7.6*	0	0	5
O=C(Nc1ccc2nccnc2c1)c1cnccn1	2	2	5	2	6.7*	-1	0	2
SMILES	DAX1 inh-1	Wee1 degr inh	hgDAF12 agonist	DAX1 inh-2	hcDAF12 agonist	ssDAF12 agonist	LXRb hcDAF ctr	hcDAF12 conf
COc1ccc(C2c3[nH]c4ccccc4c3C[C@H]3C(=O)N(c4ccccc4C(=O)N4CCC[C@@H]4C(=O)O)C(=O)N23)cc1 (some centres undefined)	1	/	2	-1	3	0	/	/
Cc1cc(C)c(N2C(=O)CC(Sc3ccccc3N)C2=O)c(C)c1 (centres undefined)	-1	/	0	0	1	0	/	/
COc1ccccc1C(=O)NNC(=O)c1ccccc1Br	0	/	5	1	8.4*	1	0	2
O=C(COC(=O)c1ccc(Cl)nc1)Nc1ccc2c(c1)CCC2	1	/	1	0	-1	-1	/	/
O=C(c1ccc(CNc2c(NC3CCCCC3)c(=O)c2=O)cc1)N1CCc2ccccc21	0	0	8	1	7.4*	1.1*	0	1
Cc1ccc(C(=O)O)cc1NC(=S)NC(=O)c1ccc(COc2ccccc2)cc1	1	/	-1	1	0	-1	/	/
CCCCc1nc(N2CCN(C(=O)c3ccco3)CC2)c(C#N)c2c1CCCC2	0	/	1	0	-3	-1	/	/
O=C(Nc1ccc(Br)cc1)c1cc2ccccn2n1	1	-2	13*	2	6.9*	1	1	6
O=C(O)C(Cc1c[nH]c2ccccc12)N1Cc2ccccc2C1=O (centres undefined)	1	4	8	4	6.9*	3.0*	1	8.0*
COc1cc2nc(CN3CCN(S(=O)(=O)c4ccccc4[N+](=O)[O-])CC3)[nH]c(=O)c2cc1OC	-2	/	3	0	0	-2	/	/
COc1cccc(NC(=O)Nc2c(-c3ccc(F)cc3)nc3ncccn23)c1	-1	/	2	/	-2	-1	/	/
CN(Cc1ccccc1N1CCCC1)C(=O)c1cc2cc(Cl)ccc2o1	0	/	2	1	2	0	/	/
O=C(NN=C(Cc1ccccc1)Cc1ccccc1)c1ccc(F)cc1	1	-1	9	-1	6.8*	-1	0	1
Nc1cc2[nH]c(=O)c3ccccc3c2cc1Br	3.7*	/	3	2	9.7*	1.1*	0	9.3*
